# The supplement of paper PMC4466140
# Experiments:
# Experiment in all cases: SPOT peptide array binding signal intensity (averaged, normalized) (arbitrary units (background-subtracted, floor 0; scale differs between SH3 domains)); higher = stronger binding of the SH3 domain to the peptide
# CaNbp2 = molecular target: CaNbp2
# Method in brief: (§1)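 SH3 domains from four yeast species were expressed as GST fusions in E. coli BL21(DE3) and purified on glutathione Sepharose. Each was incubated at 10 μg/ml overnight at 4°C in TBS-based blocking buffer on cellulose membranes bearing synthetic 15-mer peptides, in which serines replaced cysteines. Bound protein was detected with anti-GST antibody, an HRP anti-mouse secondary and luminol, then imaged and quantified with Genespotter. The binding signal is the normalized, background-subtracted spot intensity averaged over replicates, in arbitrary units that are not the same from one domain to another.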
# CaRvs167 = molecular target: CaRvs167
# Method in brief: as §1
# CaRvs167-3 = molecular target: CaRvs167-3
# Method in brief: as §1
# CaSho1 = molecular target: CaSho1
# Method in brief: as §1
# CaSla1-D1-D2 = molecular target: CaSla1-D1-D2
# Method in brief: as §1
# CaSla1-D3 = molecular target: CaSla1-D3
# Method in brief: as §1
# ScAbp1 = molecular target: ScAbp1
# Method in brief: as §1
# ScBbc1 = molecular target: ScBbc1
# Method in brief: as §1
# ScBem1-D1 = molecular target: ScBem1-D1
# Method in brief: as §1
# ScBzz1-D1 = molecular target: ScBzz1-D1
# Method in brief: as §1
# ScBzz1-D2 = molecular target: ScBzz1-D2
# Method in brief: as §1
# ScCyk3 = molecular target: ScCyk3
# Method in brief: as §1
# ScFus1 = molecular target: ScFus1
# Method in brief: as §1
# ScHof1 = molecular target: ScHof1
# Method in brief: as §1
# ScHse1 = molecular target: ScHse1
# Method in brief: as §1
# ScLsb1 = molecular target: ScLsb1
# Method in brief: as §1
# ScLsb2 = molecular target: ScLsb2
# Method in brief: as §1
# ScLsb3 = molecular target: ScLsb3
# Method in brief: as §1
# ScLsb4 = molecular target: ScLsb4
# Method in brief: as §1
# ScMyo3 = molecular target: ScMyo3
# Method in brief: as §1
# ScMyo5 = molecular target: ScMyo5
# Method in brief: as §1
# ScNbp2 = molecular target: ScNbp2
# Method in brief: as §1
# ScPex13 = molecular target: ScPex13
# Method in brief: as §1
# ScRvs167 = molecular target: ScRvs167
# Method in brief: as §1
# ScSho1 = molecular target: ScSho1
# Method in brief: as §1
# ScSla1-D1-D2 = molecular target: ScSla1-D1-D2
# Method in brief: as §1
# ScSla1-D3 = molecular target: ScSla1-D3
# Method in brief: as §1
# SpAbp1-D1 = molecular target: SpAbp1-D1
# Method in brief: as §1
# SpBbc1 = molecular target: SpBbc1
# Method in brief: as §1
# SpBzz1-D1 = molecular target: SpBzz1-D1
# Method in brief: as §1
# SpBzz1-D2 = molecular target: SpBzz1-D2
# Method in brief: as §1
# SpCyk3 = molecular target: SpCyk3
# Method in brief: as §1
# SpHof1 = molecular target: SpHof1
# Method in brief: as §1
# SpHof1-2 = molecular target: SpHof1-2
# Method in brief: as §1
# SpHof1-3 = molecular target: SpHof1-3
# Method in brief: as §1
# SpHse1 = molecular target: SpHse1
# Method in brief: as §1
# SpLsb1 = molecular target: SpLsb1
# Method in brief: as §1
# SpLsb4 = molecular target: SpLsb4
# Method in brief: as §1
# SpMyo1 = molecular target: SpMyo1
# Method in brief: as §1
# SpNbp2 = molecular target: SpNbp2
# Method in brief: as §1
# SpPex13 = molecular target: SpPex13
# Method in brief: as §1
# SpRvs167 = molecular target: SpRvs167
# Method in brief: as §1
# SpSla1-D1-D2 = molecular target: SpSla1-D1-D2
# Method in brief: as §1
# SpSla1-D3 = molecular target: SpSla1-D3
# Method in brief: as §1
# AgAbp1 = molecular target: AgAbp1
# Method in brief: as §1
# AgBbc1 = molecular target: AgBbc1
# Method in brief: as §1
# AgBem1-D1 = molecular target: AgBem1-D1
# Method in brief: as §1
# AgBzz1-D1 = molecular target: AgBzz1-D1
# Method in brief: as §1
# AgBzz1-D2 = molecular target: AgBzz1-D2
# Method in brief: as §1
# AgCyk3 = molecular target: AgCyk3
# Method in brief: as §1
# AgFus1 = molecular target: AgFus1
# Method in brief: as §1
# AgHof1 = molecular target: AgHof1
# Method in brief: as §1
# AgHse1 = molecular target: AgHse1
# Method in brief: as §1
# AgLsb1 = molecular target: AgLsb1
# Method in brief: as §1
# AgLsb4 = molecular target: AgLsb4
# Method in brief: as §1
# AgMyo5 = molecular target: AgMyo5
# Method in brief: as §1
# AgNbp2 = molecular target: AgNbp2
# Method in brief: as §1
# AgRvs167 = molecular target: AgRvs167
# Method in brief: as §1
# AgSho1 = molecular target: AgSho1
# Method in brief: as §1
# AgSla1-D1-D2 = molecular target: AgSla1-D1-D2
# Method in brief: as §1
# AgSla1-D3 = molecular target: AgSla1-D3
# Method in brief: as §1
# CaAbp1-D1 = molecular target: CaAbp1-D1
# Method in brief: as §1
# CaAbp1-D2 = molecular target: CaAbp1-D2
# Method in brief: as §1
# CaBbc1 = molecular target: CaBbc1
# Method in brief: as §1
# CaBem1-D1 = molecular target: CaBem1-D1
# Method in brief: as §1
# CaBzz1-D1 = molecular target: CaBzz1-D1
# Method in brief: as §1
# CaBzz1-D2 = molecular target: CaBzz1-D2
# Method in brief: as §1
# CaCyk3 = molecular target: CaCyk3
# Method in brief: as §1
# CaFus1 = molecular target: CaFus1
# Method in brief: as §1
# CaHof1 = molecular target: CaHof1
# Method in brief: as §1
# CaHse1 = molecular target: CaHse1
# Method in brief: as §1
# CaLsb1 = molecular target: CaLsb1
# Method in brief: as §1
# CaLsb4 = molecular target: CaLsb4
# Method in brief: as §1
# CaMyo5 = molecular target: CaMyo5
# Method in brief: as §1
binder,measurement,setting,value
ATKSASPTLPTRRSR,SPOT peptide array binding signal intensity,CaNbp2,77
same,SPOT peptide array binding signal intensity,CaRvs167,607
same,SPOT peptide array binding signal intensity,CaRvs167-3,9.25
same,SPOT peptide array binding signal intensity,CaSho1,23
same,SPOT peptide array binding signal intensity,CaSla1-D1-D2,1430
same,SPOT peptide array binding signal intensity,CaSla1-D3,1.75
same,SPOT peptide array binding signal intensity,ScAbp1,192
same,SPOT peptide array binding signal intensity,ScBbc1,405
same,SPOT peptide array binding signal intensity,ScBem1-D1,30
same,SPOT peptide array binding signal intensity,ScBzz1-D1,95
same,SPOT peptide array binding signal intensity,ScBzz1-D2,52
same,SPOT peptide array binding signal intensity,ScCyk3,32
same,SPOT peptide array binding signal intensity,ScFus1,14
same,SPOT peptide array binding signal intensity,ScHof1,3.5
same,SPOT peptide array binding signal intensity,ScHse1,172
same,SPOT peptide array binding signal intensity,ScLsb1,651
same,SPOT peptide array binding signal intensity,ScLsb2,13.5
same,SPOT peptide array binding signal intensity,ScLsb3,5480
same,SPOT peptide array binding signal intensity,ScLsb4,2750
same,SPOT peptide array binding signal intensity,ScMyo3,1.5
same,SPOT peptide array binding signal intensity,ScMyo5,5
same,SPOT peptide array binding signal intensity,ScNbp2,63.5
same,SPOT peptide array binding signal intensity,ScPex13,511
same,SPOT peptide array binding signal intensity,ScRvs167,1320
same,SPOT peptide array binding signal intensity,ScSho1,65.5
same,SPOT peptide array binding signal intensity,ScSla1-D1-D2,726
same,SPOT peptide array binding signal intensity,ScSla1-D3,25.8
same,SPOT peptide array binding signal intensity,SpAbp1-D1,356
same,SPOT peptide array binding signal intensity,SpBbc1,27
same,SPOT peptide array binding signal intensity,SpBzz1-D1,366
same,SPOT peptide array binding signal intensity,SpBzz1-D2,1
same,SPOT peptide array binding signal intensity,SpCyk3,3
same,SPOT peptide array binding signal intensity,SpHof1,732
same,SPOT peptide array binding signal intensity,SpHof1-2,83
same,SPOT peptide array binding signal intensity,SpHof1-3,110
same,SPOT peptide array binding signal intensity,SpHse1,77
same,SPOT peptide array binding signal intensity,SpLsb1,90
same,SPOT peptide array binding signal intensity,SpLsb4,7440
same,SPOT peptide array binding signal intensity,SpMyo1,46.8
same,SPOT peptide array binding signal intensity,SpNbp2,21.5
same,SPOT peptide array binding signal intensity,SpPex13,17
same,SPOT peptide array binding signal intensity,SpRvs167,2470
same,SPOT peptide array binding signal intensity,SpSla1-D1-D2,334
same,SPOT peptide array binding signal intensity,SpSla1-D3,≤ 0
MPAPPPPPPPPPGAF,SPOT peptide array binding signal intensity,AgAbp1,≤ 0
same,SPOT peptide array binding signal intensity,AgBbc1,3.81e-06
same,SPOT peptide array binding signal intensity,AgBem1-D1,≤ 0
same,SPOT peptide array binding signal intensity,AgBzz1-D1,≤ 0
same,SPOT peptide array binding signal intensity,AgBzz1-D2,19.5
same,SPOT peptide array binding signal intensity,AgCyk3,≤ 0
same,SPOT peptide array binding signal intensity,AgFus1,≤ 0
same,SPOT peptide array binding signal intensity,AgHof1,51.2
same,SPOT peptide array binding signal intensity,AgHse1,≤ 0
same,SPOT peptide array binding signal intensity,AgLsb1,≤ 0
same,SPOT peptide array binding signal intensity,AgLsb4,≤ 0
same,SPOT peptide array binding signal intensity,AgMyo5,822
same,SPOT peptide array binding signal intensity,AgNbp2,≤ 0
same,SPOT peptide array binding signal intensity,AgRvs167,≤ 0
same,SPOT peptide array binding signal intensity,AgSho1,≤ 0
same,SPOT peptide array binding signal intensity,AgSla1-D1-D2,≤ 0
same,SPOT peptide array binding signal intensity,AgSla1-D3,0.5
same,SPOT peptide array binding signal intensity,CaAbp1-D1,18.5
same,SPOT peptide array binding signal intensity,CaAbp1-D2,≤ 0
same,SPOT peptide array binding signal intensity,CaBbc1,0.25
same,SPOT peptide array binding signal intensity,CaBem1-D1,40
same,SPOT peptide array binding signal intensity,CaBzz1-D1,970
same,SPOT peptide array binding signal intensity,CaBzz1-D2,69.1
same,SPOT peptide array binding signal intensity,CaCyk3,≤ 0
same,SPOT peptide array binding signal intensity,CaFus1,33
same,SPOT peptide array binding signal intensity,CaHof1,≤ 0
same,SPOT peptide array binding signal intensity,CaHse1,4.62
same,SPOT peptide array binding signal intensity,CaLsb1,≤ 0
same,SPOT peptide array binding signal intensity,CaLsb4,≤ 0
same,SPOT peptide array binding signal intensity,CaMyo5,66
same,SPOT peptide array binding signal intensity,CaNbp2,29
same,SPOT peptide array binding signal intensity,CaRvs167,≤ 0
same,SPOT peptide array binding signal intensity,CaRvs167-3,2.75
same,SPOT peptide array binding signal intensity,CaSho1,13.8
same,SPOT peptide array binding signal intensity,CaSla1-D1-D2,≤ 0
same,SPOT peptide array binding signal intensity,CaSla1-D3,≤ 0
same,SPOT peptide array binding signal intensity,ScAbp1,≤ 0
same,SPOT peptide array binding signal intensity,ScBbc1,≤ 0
same,SPOT peptide array binding signal intensity,ScBem1-D1,≤ 0
same,SPOT peptide array binding signal intensity,ScBzz1-D1,27.5
same,SPOT peptide array binding signal intensity,ScBzz1-D2,≤ 0
same,SPOT peptide array binding signal intensity,ScCyk3,≤ 0
same,SPOT peptide array binding signal intensity,ScFus1,≤ 0
same,SPOT peptide array binding signal intensity,ScHof1,≤ 0
same,SPOT peptide array binding signal intensity,ScHse1,4.25
same,SPOT peptide array binding signal intensity,ScLsb1,≤ 0
same,SPOT peptide array binding signal intensity,ScLsb2,≤ 0
same,SPOT peptide array binding signal intensity,ScLsb3,≤ 0
same,SPOT peptide array binding signal intensity,ScLsb4,≤ 0
same,SPOT peptide array binding signal intensity,ScMyo3,1010
same,SPOT peptide array binding signal intensity,ScMyo5,634
same,SPOT peptide array binding signal intensity,ScNbp2,≤ 0
same,SPOT peptide array binding signal intensity,ScPex13,71.9
same,SPOT peptide array binding signal intensity,ScRvs167,≤ 0
same,SPOT peptide array binding signal intensity,ScSho1,5.75
same,SPOT peptide array binding signal intensity,ScSla1-D1-D2,≤ 0
same,SPOT peptide array binding signal intensity,ScSla1-D3,0.125
same,SPOT peptide array binding signal intensity,SpAbp1-D1,7
same,SPOT peptide array binding signal intensity,SpBbc1,≤ 0
same,SPOT peptide array binding signal intensity,SpBzz1-D1,1360
same,SPOT peptide array binding signal intensity,SpBzz1-D2,5.62
same,SPOT peptide array binding signal intensity,SpCyk3,≤ 0
same,SPOT peptide array binding signal intensity,SpHof1,0.5
same,SPOT peptide array binding signal intensity,SpHof1-2,7.75
same,SPOT peptide array binding signal intensity,SpHof1-3,4.25
same,SPOT peptide array binding signal intensity,SpHse1,17.5
same,SPOT peptide array binding signal intensity,SpLsb1,≤ 0
same,SPOT peptide array binding signal intensity,SpLsb4,≤ 0
same,SPOT peptide array binding signal intensity,SpMyo1,521
same,SPOT peptide array binding signal intensity,SpNbp2,≤ 0
same,SPOT peptide array binding signal intensity,SpPex13,≤ 0
same,SPOT peptide array binding signal intensity,SpRvs167,43.4
same,SPOT peptide array binding signal intensity,SpSla1-D1-D2,≤ 0
same,SPOT peptide array binding signal intensity,SpSla1-D3,≤ 0
